We go through five molecules from PubChem BioAssay (NCATS).

For test [1], the target named is Lysosomal acid glucosylceramidase (Homo sapiens) (UniProt P04062). Description: Glucocerebrosidase-p2 (AID 348; in the data active means potency below about 10 µM; further: potency means the concentration at half of the fitted maximal effect). To be noted: purified GBA, blue fluorogenic substrate, 40 min. Summed up:
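Compounds titrated from 0.6 nM upwards against 0.2 nM enzyme in pH 5.9 citric acid/KH2PO4, taurocholate, tween-20; blue fluorogenic substrate 80 uM, 40 min room temperature, stopped and read Ex 365/Em 440 for AC50.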

Test [2] is described as follows: AP1 Signaling Pathway (AID 357; active means well fitted curve in either direction with a large enough effect, not every such curve was filed as active; further: on the % scale 0 is the no-effect control and ±100 the full control effect). The conditions noted are these: ME-180 AP-1-bla reporter, EGF-induced, beta-lactamase ratio, 5 h; at 7.69 µM (top of the series) unless noted. In a few lines: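 AP-1-bla ME-180 cells with beta-lactamase reporter under AP-1 response element, stimulated with EC50 EGF; compounds titrated, 5 hours at 37 degrees Celsius. CCF4 read at 460/530 nm ratio; positive and negative modulators judged by AC50.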

The target of test [3] is Cytochrome P450 1A2 (Homo sapiens) (UniProt P05177). Description: p450-cyp1a2 (AID 410; calls by dose curve; further: potency means the concentration at half of the fitted maximal effect). In a few lines: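 Luminescent readout of luciferin formed from Luciferin-ME by human CYP1A2; data normalized against complete inhibition by 57 uM furafylline. Enzyme 20nM, substrate 100uM at Km, 100mM KPO4 buffer, 60 min reaction at room temperature.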
Test [4] can be described thus: NFAT Signaling Pathway (AID 444; active means well fitted curve in either direction with a large enough effect, not every such curve was filed as active;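 further: carbachol stimulus at about its EC50 of 1 µM final; on the % scale 0 is the no-effect control and ±100 the full control effect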). The conditions noted are these: Jurkat NFAT-bla M1, carbachol, beta-lactamase ratio, 5 h; at 7.69 µM (top of the series) unless noted. Summed up:
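Read-out: CCF4 FRET ratio (460 nm/530 nm) after 1 h RT dye loading, used for %activity and AC50 from titration series. Cells: Jurkat NFAT-β-lactamase/M1 line, treated with compound plus 1 uM carbachol for 5 h, 37 °C.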

Test [5] is described as follows: Stat Signaling Pathway (AID 446; active means well fitted curve in either direction with a large enough effect, not every such curve was filed as active;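 further: ME-180 cervical cancer cells given 40 pM IL-6 alongside compound; SIE-controlled beta-lactamase reporter measured as 460/530 nm FRET emission ratio; on the % scale 0 is the no-effect control and ±100 the full control effect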). The conditions noted are these: ME-180 SIE beta-lactamase reporter, IL-6 stimulated, 5 h; at 7.69 µM (top of the series) unless noted. Summed up: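 ME-180 cells carrying a SIE-driven beta-lactamase reporter are stimulated with 40 pM IL-6 for 5 h at 37C in the presence of compound. The 460/530 nm FRET substrate ratio is read after 2.5 h at RT. Data are normalised to 300 pM IL-6 and to 125 nM JAK inhibitor controls.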

The target in test [6] is Glucocorticoid receptor (Homo sapiens) (UniProt P04150). Description: GR-GFP Redistribution (AID 450;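 active means compounds whose dose series gives a full or clear partial fitted curve of increased nuclear translocation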; further: potency means the concentration at half of the fitted maximal effect). To be noted: U2OS GR-GFP nuclear translocation, laser cytometry, 2 h.
For test [7] the target is unchanged. Description: GR-EFC Redistribution (AID 451; calls by dose curve; further: potency means the concentration at half of the fitted maximal effect). The conditions noted are these: CHO-K1 GR-EFC translocation, beta-gal luminescence, 2 h. In a few lines:
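Translocation of GR-ED fusion to nuclear EA restores b-gal, read by luminescence after 1 h room-temperature detection. Engineered CHO-K1 biosensor cells, 1,000/well, exposed 2 h at 37 C to titrations up to 46 uM final.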

Test [8] has as its target Mitogen-activated protein kinase 10 (Mus musculus) (UniProt Q61831). Description: JNK3 AlphaScreen Assay (AID 530; active means well fitted curve in either direction with a large enough effect, not every such curve was filed as active;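 further: kinase came from lysate of stimulated human HepG2 cells; signal reports phosphorylation of biotinylated GST-cJun 1-79 at Ser73 with 10 µM ATP; on the % scale 0 is the no-effect control and ±100 the full control effect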). Summed up:
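Compound titrations were preincubated 15 minutes at room temperature with substrate, antibody and pre-activated JNK3-containing HepG2 lysate. Reactions were started with 10 uM ATP and stopped with EDTA-containing bead buffer for AlphaScreen detection.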
On the technique in general: Alpha assays give light when donor and acceptor beads are brought close together.

Test [9] concerns the target 3',5'-cyclic-AMP phosphodiesterase 4B (Homo sapiens) (UniProt Q07343). Description: qHTS Assay for Inhibitors of PDE-IV (AID 607; active means well fitted activation curve with a large enough effect in the main read-out, with a control signal flat, not every such curve was filed as active; further: % of control where 0% means no effect). In a few lines:
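HEK293 ACTOne cells with CNG channel (1000/well), endogenous PDE4; membrane potential dye, compounds up to 22.9 uM final. Fluorescence Ex 535/Em 590; RO 20-1724 (100 uM final) as reference.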

A short description of test [10]: qHTS Assay for Lipid Storage Modulators (AID 1519; calls by dose curve). The conditions noted are these: Drosophila S3 cells, BODIPY lipid droplet/cell ratio, laser cytometry, cells loaded with oleic acid; for activity change, negative = inhibition: at 57.5 µM (top of the series). Summed up:
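Cells seeded at 5,000 per well were treated with compounds over a concentration series and loaded with oleic acid (400 uM, as added). Lipid droplet fluorescence (488 nm excitation, 500-530 nm channel) was read by laser-scanning cytometry and normalized to 20 uM Triacsin C.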
In general terms: qHTS replaces the single test concentration by a dilution series.

For test [11], the target named is Dual specificity protein kinase CLK4 (Homo sapiens) (UniProt Q9HAZ1). Description: qHTS Assay for Inhibitors of CDC-like Kinase 4 (Kinase-Glo Assay) (AID 1770). Further: on the % scale 0 is the no-effect control and ±100 the full control effect; nearly all actives have a fitted effect of over 65% in size. In a few lines: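 Luminescent ATP-depletion read-out (Kinase-Glo) after 4.5 h room-temperature reaction of Clk4 (25 nM final) with RS peptide (100 uM) and ATP (1 uM), pH 7.5 Tris buffer with MgCl2 and DTT.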

Test [12] has the same target. Description: qHTS Assay for Inhibitors of CDC-like Kinase 4 (ADP-Glo Assay) (AID 1771). Further: on the % scale 0 is the no-effect control and ±100 the full control effect; nearly all actives have a fitted effect of over 70% in size. Summed up: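 Luminescence from ADP-Glo reports ADP produced by 25 nM Clk4 acting on 100 uM RS repeat peptide with 1 uM ATP over 1 hr at room temperature; residual ATP is depleted before ADP is converted to ATP for detection.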
Test [13] shares this target. Description: qHTS Assay for Inhibitors of CDC-like Kinase 4 (ADP-FP Assay) (AID 1795).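 Further: recombinant human CLK4 phosphorylating RS repeat peptide at 1 µM ATP; on the % scale 0 is the no-effect control and ±100 the full control effect; nearly all actives have a fitted effect of over 60% in size.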 Summed up:
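Kinase activity was measured as ADP production using Transcreener orange tracer (4 nM) and ADP antibody (1 ug/mL) fluorescence polarization, with ADP calculated from a calibration curve. The 1 h reaction contained 6.25 nM Clk4, 1 uM ATP and 100 uM RS peptide at pH 7.5 with Mg2+.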

In test [14] the target is Ubiquitin carboxyl-terminal hydrolase 1 (Homo sapiens) (UniProt O94782). Description: Inhibitors of USP1/UAF1: Pilot qHTS (AID 504865).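 Further: rhodamine fluorescence freed from ubiquitin-rhodamine substrate followed over time; top concentration of the series differs between compounds; on the % scale 0 is the no-effect control and ±100 the full control effect; nearly all actives have a fitted effect of over 35% in size.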 Summed up: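 Deubiquitinase activity followed as kinetic rhodamine fluorescence release from 150 nM Ub-Rho. 1 nM USP1/UAF1 with compound, after 15 min room-temperature preincubation, in HEPES pH 7.8 buffer containing TCEP, EDTA, BSA and Tween-20.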

Test [15] in a line: Primary qHTS for small molecule stabilizers of the endoplasmic reticulum resident proteome: Secreted ER Calcium Modulated Protein (SERCaMP) assay (AID 1508630). Further: on the % scale 0 is the no-effect control and ±100 the full control effect. Summed up: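 GLuc-SERCaMP-expressing SH-SY5Y cells, pretreated 16 h with compound, are challenged with thapsigargin to empty ER calcium stores; after 4 h, coelenterazine is added directly to the medium and luminescence is imaged.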

Test [16] deals with Rap guanine nucleotide exchange factor 3 (Homo sapiens) (UniProt O95398). Description: Confirmatory qHTS for agonist of cAMP-regulated guanine nucleotide exchange factor 3 (EPAC1) (AID 1645881).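 Further: EPAC1 catalysed release of BODIPY-GDP from Rap1B seen as fluorescence loss; 100% = effect of cAMP agonist control; nearly all actives have a fitted effect of over 75% in size.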
The target in test [17] is Cytochrome P450 3A4 (Homo sapiens) (UniProt P08684). Description: qHTS Assay for Activators of Cytochrome P450 3A4 (AID 885). Further: nearly all actives have a fitted effect of over 65% in size. Summed up:
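Human CYP3A4 (20 nM) with Luciferin-PPXE at 25 uM (its KM) in 200 mM KPO4; 10 min compound preincubation, then NADPH regeneration and 60 min reaction at RT. Luciferin read by luminescence; normalized to 57 uM ketoconazole full inhibition.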

The target of test [18] is Rap guanine nucleotide exchange factor 4 (Homo sapiens) (UniProt Q8WZA2). Description: Confirmatory qHTS for agonist of cAMP-regulated guanine nucleotide exchange factor 4 (EPAC2) (AID 1645884).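 Further: nucleotide exchange releases bodipy-GDP from Rap1 and this lowers its fluorescence; on the % scale 0 is the no-effect control and ±100 the full control effect; nearly all actives have a fitted effect of over 65% in size.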
The mark [19] stands for this setting: measured here: cell count channel max response.
[20] abbreviates: measured here: lipid channel max response.

Records with an inconclusive call do not appear. Calls of active or inactive are those of the source. Unless noted, the call rests on the fitted dose curve; in most records, active means well fitted curve in the direction sought with a large enough effect; inconclusive means small, poorly fitted or top-dose-only effect, or another doubt; inactive means no such curve, though single readings can be large; an effect the other way counts as inactive or inconclusive.

Chain of Cytochrome P450 1A2 (Homo sapiens) (P05177 whole entry, looked up): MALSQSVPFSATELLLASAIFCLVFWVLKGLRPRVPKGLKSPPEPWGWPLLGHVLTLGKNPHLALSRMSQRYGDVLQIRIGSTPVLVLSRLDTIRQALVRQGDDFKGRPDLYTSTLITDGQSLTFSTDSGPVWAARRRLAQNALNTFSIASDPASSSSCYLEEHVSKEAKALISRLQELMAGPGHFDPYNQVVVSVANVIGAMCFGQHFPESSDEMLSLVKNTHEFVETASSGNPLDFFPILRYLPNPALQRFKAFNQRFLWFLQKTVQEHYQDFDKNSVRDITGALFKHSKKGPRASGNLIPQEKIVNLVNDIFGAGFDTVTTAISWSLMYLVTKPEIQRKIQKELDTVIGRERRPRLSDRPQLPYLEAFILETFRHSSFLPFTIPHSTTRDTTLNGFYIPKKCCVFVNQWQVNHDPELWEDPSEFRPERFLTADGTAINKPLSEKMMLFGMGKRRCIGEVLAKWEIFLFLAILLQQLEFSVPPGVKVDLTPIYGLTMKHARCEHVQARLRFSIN
Chain of Dual specificity protein kinase CLK4 (Homo sapiens) (Q9HAZ1 whole entry, looked up): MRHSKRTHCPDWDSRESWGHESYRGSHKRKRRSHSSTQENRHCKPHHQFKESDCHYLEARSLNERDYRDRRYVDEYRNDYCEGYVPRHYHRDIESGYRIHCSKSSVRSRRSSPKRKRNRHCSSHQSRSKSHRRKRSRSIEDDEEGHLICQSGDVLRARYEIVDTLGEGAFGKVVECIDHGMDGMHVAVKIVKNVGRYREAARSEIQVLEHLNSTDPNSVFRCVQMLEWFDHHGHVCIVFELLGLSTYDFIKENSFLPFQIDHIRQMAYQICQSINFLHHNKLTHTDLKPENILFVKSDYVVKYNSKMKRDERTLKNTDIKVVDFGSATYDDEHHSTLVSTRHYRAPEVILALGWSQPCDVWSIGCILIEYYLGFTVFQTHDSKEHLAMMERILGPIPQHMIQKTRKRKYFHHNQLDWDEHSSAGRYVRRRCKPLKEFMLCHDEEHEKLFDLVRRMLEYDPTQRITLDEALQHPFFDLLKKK
Chain of Ubiquitin carboxyl-terminal hydrolase 1 (Homo sapiens) (O94782 whole entry, looked up): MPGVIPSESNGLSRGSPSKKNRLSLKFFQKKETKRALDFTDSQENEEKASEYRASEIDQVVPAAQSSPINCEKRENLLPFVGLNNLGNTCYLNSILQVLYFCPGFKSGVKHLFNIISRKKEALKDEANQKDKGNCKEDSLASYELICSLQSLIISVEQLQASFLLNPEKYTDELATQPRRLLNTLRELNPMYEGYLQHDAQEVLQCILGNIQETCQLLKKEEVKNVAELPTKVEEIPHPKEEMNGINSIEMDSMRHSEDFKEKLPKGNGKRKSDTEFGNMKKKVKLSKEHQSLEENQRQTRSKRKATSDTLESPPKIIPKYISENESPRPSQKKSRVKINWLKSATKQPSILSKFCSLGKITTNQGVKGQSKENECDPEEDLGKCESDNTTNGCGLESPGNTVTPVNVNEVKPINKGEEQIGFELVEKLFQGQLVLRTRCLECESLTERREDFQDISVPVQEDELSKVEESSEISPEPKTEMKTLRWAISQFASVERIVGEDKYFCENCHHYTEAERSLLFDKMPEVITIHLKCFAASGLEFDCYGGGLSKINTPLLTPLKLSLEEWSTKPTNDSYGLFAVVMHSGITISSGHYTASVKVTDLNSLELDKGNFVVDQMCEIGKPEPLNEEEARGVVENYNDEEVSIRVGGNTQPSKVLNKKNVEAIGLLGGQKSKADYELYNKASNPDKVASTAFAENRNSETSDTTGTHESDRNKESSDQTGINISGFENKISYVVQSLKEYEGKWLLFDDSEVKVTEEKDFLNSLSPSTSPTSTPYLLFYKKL
Chain of 3',5'-cyclic-AMP phosphodiesterase 4B (Homo sapiens) (Q07343 whole entry, looked up): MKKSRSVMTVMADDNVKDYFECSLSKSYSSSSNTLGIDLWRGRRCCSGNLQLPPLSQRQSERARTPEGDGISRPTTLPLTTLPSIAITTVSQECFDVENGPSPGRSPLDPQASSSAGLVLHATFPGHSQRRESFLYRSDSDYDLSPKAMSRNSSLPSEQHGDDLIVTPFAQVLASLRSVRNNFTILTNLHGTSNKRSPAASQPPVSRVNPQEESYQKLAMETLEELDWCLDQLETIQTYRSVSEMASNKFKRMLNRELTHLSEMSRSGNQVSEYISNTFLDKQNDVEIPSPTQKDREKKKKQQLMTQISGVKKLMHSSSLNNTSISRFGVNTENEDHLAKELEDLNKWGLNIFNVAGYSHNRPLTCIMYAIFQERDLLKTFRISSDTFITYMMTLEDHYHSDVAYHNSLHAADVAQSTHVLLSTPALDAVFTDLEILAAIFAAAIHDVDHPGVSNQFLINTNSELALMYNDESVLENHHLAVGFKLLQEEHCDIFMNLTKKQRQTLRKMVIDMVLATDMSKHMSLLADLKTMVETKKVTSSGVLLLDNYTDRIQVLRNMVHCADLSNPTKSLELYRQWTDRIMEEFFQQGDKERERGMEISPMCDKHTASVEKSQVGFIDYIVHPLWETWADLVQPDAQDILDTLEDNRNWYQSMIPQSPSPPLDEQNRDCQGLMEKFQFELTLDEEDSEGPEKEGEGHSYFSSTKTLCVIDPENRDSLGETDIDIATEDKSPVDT
Chain of Glucocorticoid receptor (Homo sapiens) (P04150 whole entry, looked up): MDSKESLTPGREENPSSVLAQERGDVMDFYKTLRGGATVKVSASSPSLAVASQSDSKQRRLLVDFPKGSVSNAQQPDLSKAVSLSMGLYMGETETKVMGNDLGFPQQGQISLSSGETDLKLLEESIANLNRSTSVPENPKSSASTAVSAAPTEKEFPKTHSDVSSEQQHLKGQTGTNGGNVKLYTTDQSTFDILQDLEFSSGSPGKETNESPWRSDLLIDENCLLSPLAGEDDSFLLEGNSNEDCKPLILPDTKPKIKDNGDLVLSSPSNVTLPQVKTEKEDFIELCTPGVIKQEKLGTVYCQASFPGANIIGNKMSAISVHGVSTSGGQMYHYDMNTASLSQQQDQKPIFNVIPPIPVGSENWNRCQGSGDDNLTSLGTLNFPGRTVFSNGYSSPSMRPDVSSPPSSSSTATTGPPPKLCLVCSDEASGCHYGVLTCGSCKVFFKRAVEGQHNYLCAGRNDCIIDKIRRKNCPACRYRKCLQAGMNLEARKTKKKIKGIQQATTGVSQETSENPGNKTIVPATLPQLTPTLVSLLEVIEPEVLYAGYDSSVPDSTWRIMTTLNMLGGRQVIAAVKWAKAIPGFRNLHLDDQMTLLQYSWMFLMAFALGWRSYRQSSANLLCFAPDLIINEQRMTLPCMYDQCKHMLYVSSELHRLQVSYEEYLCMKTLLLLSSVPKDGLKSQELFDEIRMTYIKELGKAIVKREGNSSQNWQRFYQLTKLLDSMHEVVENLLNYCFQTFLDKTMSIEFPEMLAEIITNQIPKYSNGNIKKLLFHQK
Chain of Lysosomal acid glucosylceramidase (Homo sapiens) (P04062 whole entry, looked up): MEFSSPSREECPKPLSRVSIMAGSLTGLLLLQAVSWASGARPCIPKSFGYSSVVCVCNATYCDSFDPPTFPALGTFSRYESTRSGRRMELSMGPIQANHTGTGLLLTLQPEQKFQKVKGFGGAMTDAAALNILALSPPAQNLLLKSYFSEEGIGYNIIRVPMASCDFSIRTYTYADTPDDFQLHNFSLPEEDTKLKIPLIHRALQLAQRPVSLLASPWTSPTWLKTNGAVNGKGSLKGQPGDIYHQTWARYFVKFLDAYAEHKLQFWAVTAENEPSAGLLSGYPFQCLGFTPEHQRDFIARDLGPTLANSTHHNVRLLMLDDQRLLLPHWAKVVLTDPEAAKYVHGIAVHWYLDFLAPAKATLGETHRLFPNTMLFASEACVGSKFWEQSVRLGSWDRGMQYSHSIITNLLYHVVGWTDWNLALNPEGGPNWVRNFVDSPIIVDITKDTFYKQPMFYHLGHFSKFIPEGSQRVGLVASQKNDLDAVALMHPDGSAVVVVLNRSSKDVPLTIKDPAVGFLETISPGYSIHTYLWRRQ
Chain of Rap guanine nucleotide exchange factor 3 (Homo sapiens) (O95398 whole entry, looked up): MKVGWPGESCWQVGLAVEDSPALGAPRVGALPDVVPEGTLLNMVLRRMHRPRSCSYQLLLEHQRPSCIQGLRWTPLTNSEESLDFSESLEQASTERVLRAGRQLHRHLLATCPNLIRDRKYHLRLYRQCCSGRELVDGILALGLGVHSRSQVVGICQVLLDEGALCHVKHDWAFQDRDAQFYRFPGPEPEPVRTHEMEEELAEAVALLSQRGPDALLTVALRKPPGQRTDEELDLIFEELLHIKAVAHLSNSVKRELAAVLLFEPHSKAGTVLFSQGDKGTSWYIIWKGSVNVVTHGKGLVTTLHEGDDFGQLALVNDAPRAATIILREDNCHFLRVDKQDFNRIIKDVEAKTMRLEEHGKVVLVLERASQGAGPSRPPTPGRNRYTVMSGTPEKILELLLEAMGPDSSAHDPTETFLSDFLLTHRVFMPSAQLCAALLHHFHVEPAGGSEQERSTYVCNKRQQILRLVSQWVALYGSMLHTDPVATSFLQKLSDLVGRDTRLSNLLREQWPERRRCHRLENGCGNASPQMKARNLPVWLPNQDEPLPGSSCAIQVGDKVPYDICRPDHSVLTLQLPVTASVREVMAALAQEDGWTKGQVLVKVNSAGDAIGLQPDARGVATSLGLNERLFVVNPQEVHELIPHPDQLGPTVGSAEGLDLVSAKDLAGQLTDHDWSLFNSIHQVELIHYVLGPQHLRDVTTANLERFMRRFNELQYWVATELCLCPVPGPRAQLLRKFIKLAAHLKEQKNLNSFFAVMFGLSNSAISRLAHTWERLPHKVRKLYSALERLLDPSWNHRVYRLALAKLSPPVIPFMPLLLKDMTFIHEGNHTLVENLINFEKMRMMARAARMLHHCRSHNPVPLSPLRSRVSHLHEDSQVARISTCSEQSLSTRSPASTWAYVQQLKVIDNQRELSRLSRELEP

Turning to `Cc1cnc(CNc2ccnc(-c3ccccc3C(F)(F)F)n2)cn1`, the Potency in test [1] was > 11.4 µM (inactive); in test [3], 15.8 µM (active); in test [6], > 46 µM (inactive); in [7], > 46 µM (inactive). For the same molecule, the activity change, negative = inhibition in test [2] is 2.04% (inactive); in [4], 0.146% (inactive); in [10] it was 8.15% (inactive). The activity, negative = inhibition in [5] is 2.4% (inactive). For the same molecule, the outcome in [8] was inactive. In addition, the Potency entry in test [9], in test [11], in [12], in test [13], in test [14] and in [15] was “inactive” throughout. For the same molecule, the max response is 12.9% in test [10] (setting [19]) and 20.7% in test [10] (setting [20]).
For `COc1ccc(-n2c(=O)c(-c3cccs3)nc3cncnc32)cc1`, the Potency in test [1] is > 11.4 µM (inactive); in test [3] it was 10 µM (active); in [6] it was > 9.22 µM (inactive); in test [7], > 46 µM (inactive). For the same molecule, the figures for the activity change, negative = inhibition in [2], in [4] and in [10] were -19.3% (inactive), 0.0711% (inactive) and -10.8% (inactive), respectively. Further, the activity, negative = inhibition in [5] is -0.243% (inactive). For the same molecule, the molecule was called inactive in test [8]. For the same molecule, the max response in [10] (setting [19]) turned out to be 28.9%; in test [10] (setting [20]) it was 11.5%. In addition, the Potency entry in [11], in test [12], in test [13], in test [14] and in test [15] was “inactive” each time.
For the molecule `COc1ccc(-c2nc3cnc(N4CCNCC4)nc3n(Cc3cccs3)c2=O)cc1`, the results for the Potency in test [3], in test [6] and in test [7] were 3.98 µM (active), > 46 µM (inactive) and > 46 µM (inactive), respectively. The activity change, negative = inhibition was 182% [activator] (active) in test [4] and 1.49% (inactive) in test [10]. Moreover, the result in [8] and in test [16] was inactive. Besides, the Potency entry in test [9], in test [11], in test [12], in test [13] and in [15] was “inactive” each time. For the same molecule, the max response in test [10] (setting [19]) was found to be 7.67%; in test [10] (setting [20]) it was 6.52%.
Take `CCNc1ncc2nc(-c3ccc(F)cc3)c(=O)n(CCOC)c2n1`: the Potency in [1] is > 11.4 µM (inactive); in test [3], 2 µM (active); in [6] it was > 9.22 µM (inactive); in test [7], > 46 µM (inactive). Also, the figures for the activity change, negative = inhibition in test [2], in test [4] and in [10] were -5.66% (inactive), -3.34% (inactive) and 6.73% (inactive), respectively. In addition, the activity, negative = inhibition in test [5] was 10.5% (inactive). Further, the result in [8] was inactive. The Potency entry in test [9], in test [11], in test [12], in test [13], in test [14] and in test [15] was “inactive” each time. Moreover, the max response in test [10] (setting [19]) came out at 22.2%; in [10] (setting [20]), 28.8%.
In the case of `O=c1cnc2cnc(Oc3cccc(Cl)c3)nc2n1Cc1ccc(F)cc1`, the Potency in test [1] was > 11.4 µM (inactive); in test [3] it was 15.8 µM (active); in test [6], > 9.22 µM (inactive); in test [7] it was > 46 µM (inactive). In addition, the results for the activity change, negative = inhibition in test [2], in [4] and in [10] were -16% (inactive), -9.66% (inactive) and 3.63% (inactive), respectively. The activity, negative = inhibition in test [5] was -7.55% (inactive). Further, the result in [8], in test [16] and in [18] was inactive. In addition, the Potency entry in test [9], in test [17] and in [15] was “inactive” each time. In addition, the max response was 17.8% in [10] (setting [19]) and 21.6% in [10] (setting [20]).
